# Data: PubChem BioAssay (NCATS)
# Records with an inconclusive call do not appear. A number with no mark means an inactive call. Active and inactive are the calls of the source. Calls follow the shape of the dose curve; as a rule, active = well fitted inhibition curve with a large enough effect; inconclusive = small, poorly fitted or top-dose-only effect; inactive = flat fitted curve, though single readings scatter. Where a SMILES comes first, the peptide text is derived from it. Bridges are numbered along the chain shown (N, C = ends).
# Target: Phospholipid hydroperoxide glutathione peroxidase GPX4 (Homo sapiens) (UniProt P36969)
# Assay: Primary qHTS Assay for Inhibitors of Recombinant Selenoprotein Glutathione Peroxidase 4 (GPX4) (AID 1845192); also: nearly all actives have a fitted effect of over 65% in size
# Conditions: recombinant GPX4, GR-coupled NADPH fluorescence, 15 min; series mostly up to 50 µM; activity change, negative = inhibition: at the top concentration
# Outline: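 qHTS, GR-coupled: GPX4 200 nM + cpd 30 min RT → GSH 1 mM, NADPH 0.5 mM, GR 100 nM → CHP 0.5 mM start; fluor 340/450 at t0 and t15 min; no-enzyme wells as control.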
# % is scaled to controls: 0 for no effect and ±100 for the full control effect; potency is read from the fitted curve at half-maximal effect.
# Sequence of Phospholipid hydroperoxide glutathione peroxidase GPX4 (Homo sapiens) (P36969 whole entry, looked up): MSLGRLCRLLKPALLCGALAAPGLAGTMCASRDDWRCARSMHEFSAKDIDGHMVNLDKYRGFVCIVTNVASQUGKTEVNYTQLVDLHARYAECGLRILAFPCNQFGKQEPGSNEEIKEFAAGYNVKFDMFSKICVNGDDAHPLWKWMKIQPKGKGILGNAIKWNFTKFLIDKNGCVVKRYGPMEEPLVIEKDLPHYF
SMILES,"activity change, negative = inhibition",outcome,Potency
CCOC(=O)[C@H](CCc1ccccc1)N[C@H]1CCCN2CCC[C@@H](C(=O)O)N2C1=O,-2.61%,,
O=S(=O)(O)Oc1ccc(C(c2ccc(OS(=O)(=O)O)cc2)c2ccccn2)cc1,-1.03%,,
CC#CCC(C)[C@H](O)/C=C/[C@@H]1[C@H]2c3cccc(CCCC(=O)O)c3O[C@H]2C[C@H]1O (stereo partly specified),-0.433%,,
CC(C)(C)NC(=O)[C@H]1CC[C@H]2[C@@H]3CC=C4C=C(C(=O)O)CC[C@]4(C)[C@H]3CC[C@]12C,-19.7%,,
CN1CC(O)c2cc(N=NC(N)=O)c(O)cc21 (stereo unspecified),,inactive,
O=P(O)(O)OC(Cn1cncn1)(Cn1cncn1)c1ccc(F)cc1F,3.18%,,
CN1CCN(CCCN2c3ccccc3Sc3ccccc32)CC1,,inactive [at 100 µM],
CCCN(CC)C(CC)C(=O)Nc1c(C)cccc1C (stereo unspecified),-1.15%,,
COC(=O)Nc1cc(Nc2cc(NC3CC3)c3ncc(C#N)n3n2)c(Cl)c(N2CCN(C)CC2)c1,-7.24%,,
CC#CCC(C)[C@H](O)/C=C/[C@@H]1[C@H]2C/C(=C/CCCC(=O)O)C[C@H]2C[C@H]1O (stereo partly specified),-21.6%,,
CCCCCCCC(=O)CC[C@@H]1[C@@H](C/C=C\CCCC(=O)OC(C)C)[C@@H](O)C[C@H]1O,-20.1%,,
OC(CN1CCCCC1)c1cc(-c2ccccc2)on1 (stereo unspecified),4.31%,,
CC(CC(c1ccccc1)c1ccccc1)NC(C)(C)C (stereo unspecified),-1.46%,,
Cc1ccc(C2(O)CCN(CCCC(=O)c3ccc(F)cc3)CC2)cc1,,inactive,
NCCCNCCCCNC(=O)C(O)NC(=O)CCCCCCN=C(N)N (stereo unspecified),4.79%,,
NCCCC[C@H](NC(=O)[C@@H]1CCCN1C(=O)[C@@H]1CSSC[C@H](NC(=O)CNC(=O)CNC(=O)CN)C(=O)N[C@@H](Cc2ccc(O)cc2)C(=O)N[C@@H](Cc2ccccc2)C(=O)N[C@@H](CCC(N)=O)C(=O)N[C@@H](CC(N)=O)C(=O)N1)C(=O)NCC(N)=O (H-GGGCYFQNCPKG-NH2; disulfide 4-9),3.88%,,
FC(F)(F)c1ccc(CNc2ccc(Cc3c[nH]c4ncc(Cl)cc34)cn2)cn1,-0.561%,,
CCCCCCCCCCCCCCCC(=O)O[C@@H]1CC(C)=C(/C=C/C(C)=C/C=C/C(C)=C/C=C/C=C(C)/C=C/C=C(C)/C=C/C2=C(C)C[C@@H](OC(=O)CCCCCCCCCCCCCCC)CC2(C)C)C(C)(C)C1,,,1.26 µM (active)
COc1ccc(C(=O)Nc2ccccc2CCC2CCCCN2C)cc1 (stereo unspecified),-11.3%,,
CNC[C@@H]1CC[C@@H](N)[C@@H](O[C@H]2[C@H](O)[C@@H](O[C@H]3OC[C@](C)(O)[C@H](NC)[C@H]3O)[C@H](N)C[C@@H]2N)O1,-19.3%,,
CCCCCCCCCCCCCCCCCC(=O)[O][Al],-12.8% [at 4.52 µM],,
O=P(O)(O)OC(CO)CO,,inactive,
CN=C(NC)NCc1ccccc1,,inactive,
O=P(O)(O)C(Sc1ccc(Cl)cc1)P(=O)(O)O,,inactive [at 0.409 µM],
CN(C(=O)CO)c1c(I)c(C(=O)NCC(O)CO)c(I)c(C(=O)NCC(O)CO)c1I (stereo unspecified),3.32%,,
CN1CCN(C2=Nc3ccccc3Cc3ccccc32)CC1,-23.9%,,
